Measurements reported in PubChem BioAssay AID2551 (National Center for Advancing Translational Sciences (NCATS), 2010).
About 17,000 (5.5%) of roughly 310,000 compounds were called active. Not shown: some 11% with an inconclusive outcome. Calls follow the shape of the dose curve; as a rule, active = well fitted inhibition curve with a large enough effect; inconclusive = small, poorly fitted or top-dose-only effect, or effect the other way; inactive = no such curve, though single readings can be large or run the other way. For the sample, actives were picked, then their nearest neighbours and some compounds at random.

What follows are compounds tested against Nuclear receptor ROR-gamma (Mus musculus) (UniProt P51450) (assay: qHTS for inhibitors of ROR gamma transcriptional activity). Conditions: Drosophila S2 Gal4-RORgamma UAS-luciferase reporter, 20 h; series mostly up to 53.6 µM; activity change, negative = inhibition: at the top concentration.
How it was run: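 In this cell-based reporter format, copper sulfate (700 uM final) drives Gal4–ROR gamma fusion expression from a metallothionein promoter in Drosophila Schneider cells; compounds preincubated 1 hr, reporter read after 20 hr at ambient temperature.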
% is scaled to controls: 0 for no effect and ±100 for the full control effect; potency is read from the fitted curve at half-maximal effect.
Also: nearly all actives have a fitted effect of over 60% in size.

Nuclear receptor ROR-gamma (Mus musculus), sequence (P51450 whole entry, looked up, the tested form may be a part): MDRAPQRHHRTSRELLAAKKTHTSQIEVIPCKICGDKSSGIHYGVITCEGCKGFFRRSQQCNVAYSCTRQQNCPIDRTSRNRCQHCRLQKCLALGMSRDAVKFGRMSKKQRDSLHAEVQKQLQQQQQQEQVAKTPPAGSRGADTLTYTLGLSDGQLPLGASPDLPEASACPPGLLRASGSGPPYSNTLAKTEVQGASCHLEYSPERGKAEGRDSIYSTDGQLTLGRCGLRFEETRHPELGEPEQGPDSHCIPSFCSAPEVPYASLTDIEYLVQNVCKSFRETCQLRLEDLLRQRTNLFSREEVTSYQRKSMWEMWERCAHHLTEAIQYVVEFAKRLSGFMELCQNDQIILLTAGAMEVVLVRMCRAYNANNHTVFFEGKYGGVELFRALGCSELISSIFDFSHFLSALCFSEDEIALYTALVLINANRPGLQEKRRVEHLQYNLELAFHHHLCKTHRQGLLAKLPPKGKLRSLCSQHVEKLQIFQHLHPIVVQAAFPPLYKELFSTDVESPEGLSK

SMILES	activity change, negative = inhibition	Potency
Oc1c(CN2CCN(c3ccc(F)cc3)CC2)cc(Cl)c2cccnc12		0.562 µM (active)
Cc1ccc(NC(=S)Nc2ncccc2C)c(C)c1		4.47 µM (active)
O=C(CCn1c(=S)[nH]c2cc3c(cc2c1=O)OCO3)NCc1ccc(Cl)cc1	-16.6% (inactive)	
CCOc1ccc(-c2n[nH]c(C)c2-c2ccccn2)c(O)c1		17.8 µM (active)
Cn1c(CC(=O)Nc2ccccc2)nnc1SCC(=O)c1ccccc1		3.55 µM (active)
COc1ccc(C=Nc2cccc3ncccc23)cc1	-11% (inactive)	
CCOc1ccc2c(c1)c(=O)c(S(=O)(=O)c1ccc(C)cc1)cn2CC	7.17% (inactive)	
Fc1ccc(NC(=S)N2CCc3[nH]c4ccccc4c3C2)cc1	-5.26% (inactive)	
N#Cc1cccc(-c2nc3cnc(N4CCNCC4)nc3n(C3CC3)c2=O)c1		12.6 µM (active)
CCc1ccc(NC(=O)Cn2nc(C)c([N+](=O)[O-])c2C)cc1	22.5% (inactive)	
CCOc1cc(C)c(S(=O)(=O)NCc2ccccn2)cc1C	-29.6% [at 1.91 µM] (inactive)	
CCCCC(C(=O)OCC(=O)c1ccc(OC)cc1)N1C(=O)c2ccccc2C1=O (centres undefined)	28.3% (inactive)	
O=C(O)Cc1ccc(NC(=O)c2cccs2)cc1	-37% (inactive)	
O=C(NC(=S)Nc1cc(C(F)(F)F)ccc1N1CCOCC1)c1ccc(-c2cccc(Cl)c2)o1		10 µM (active)
O=C(Nc1c2c(nn1-c1ccccc1)CS(=O)(=O)C2)C1CCCC1	-9.49% (inactive)	
CN1c2ccccc2-c2nc3ccccc3n2C1c1ccco1 (centres undefined)		14.1 µM (active)
CSCC[C@H](NC(=O)N1CCn2c1nc1ccccc12)C(=O)NC1CCCCC1	0.349% (inactive)	
COc1ccc(S(=O)(=O)N(C)CC(=O)N2CCCC2)cc1	-15.8% [at 1.91 µM] (inactive)	
O=C1NC(c2ccccc2)Oc2ccccc21 (centres undefined)	4.56% (inactive)	
CN(C)c1ccnc(Nc2ccc(F)cc2)c1C#N	-2.79% (inactive)	
Cc1occc1C(=O)NNC(=S)NCC(C)C	-19.8% (inactive)	
C=CCn1c(=O)c(C(=O)NCc2ccc3c(c2)OCO3)c(O)c2ccccc21	-26.9% (inactive)	
O=C(/C=C/c1ccco1)NC(=S)Nc1ccccc1Br		11.2 µM (active)
COC(=O)Cc1ccc(OCC(=O)Nc2ccc(OC(F)(F)F)cc2)cc1	26.2% (inactive)	
C/C(=N\Nc1nc(Nc2ccccc2)nc(N2CCOCC2)n1)c1cccs1		14.1 µM (active)

SMILES	activity change, negative = inhibition	Potency
CCOc1ccc(NC(=S)N2CCCCCC2)cc1		7.08 µM (active)
Cc1ccc(CS(=O)Cc2ccc(C(=O)N3CCOCC3)o2)cc1 (centres undefined)	8.91% (inactive)	
COc1cc(/C=C2\SC(=O)NC2=O)ccc1OCc1ccc(Cl)nc1	40.1% (inactive)	
COCCNC(=S)N/N=C/c1c(C)[nH]c2ccccc12		11.2 µM (active)
O=C(c1cncc(Br)c1)N1CCN(c2ccc([N+](=O)[O-])cc2)CC1	34.5% (inactive)	
COc1ccc(NC(=O)c2cccc3c2C(=O)N(CC2CCCO2)C3)cc1OC (centres undefined)	-8.76% (inactive)	
O=C(CNC(=O)c1cccnc1)N/N=C/c1cccnc1	-2.45% (inactive)	
O=C(O)/C=C\C(=O)Nc1ccc(OCc2ccccc2)cc1	0.167% (inactive)	
CSc1ncc(C(=O)Nc2ccc(C)cc2C)c(C)n1	11.4% (inactive)	
O=C(Cn1c(=O)sc2ccccc21)Nc1nc2c(s1)CCCC2	6.34% (inactive)	
Cc1ccc(C(=O)NC(=S)NCc2cccnc2)cc1	-1.51% (inactive)	
C=C1CCN(C(CC(C)C)C(=O)N2CCOCC2)S(=O)(=O)c2ccccc21 (centres undefined)	7.59% (inactive)	
COCCNc1nc(-n2nc(C)cc2C)nc2sc3c(c12)CCCC3		0.562 µM (active)
Cc1[nH]n(-c2ccccc2)c(=O)c1N=Nc1ccccc1C(=O)N1CCCCC1	0.698% (inactive)	
C/C(CCc1ccccc1)=N\NC(=O)c1ccc(CN2CCOCC2)cc1	-42.7% (inactive)	
CCCCC(CC)CNC(=O)CCCCn1c(=O)[nH]c2ccsc2c1=O (centres undefined)	-18.2% (inactive)	
CS(=O)(=O)N1CCN=C1SCc1ccc(F)cc1	-15% (inactive)	
CCc1ccccc1NC(=O)NCCN1CCCCC1	8.95% (inactive)	
Cc1ccc(C(=O)OCC(=O)NC(=O)Cc2ccccc2)c(O)c1	-14.9% (inactive)	
Cc1ccc(NC(=O)NNC(=O)c2sccc2-n2cccc2)cc1	0.775% (inactive)	
CC(=O)N(CCCN(C)C)c1nc2ccc(C)cc2s1	1.73% (inactive)	
Cc1cccc(CCNS(=O)(=O)c2ccc3c(c2)NC(=O)CO3)c1	-11.1% (inactive)	
CN(c1ccccc1)S(=O)(=O)c1cccc(NC(=O)Cc2c(F)cccc2Cl)c1	1.9% (inactive)	
Cc1ccc(S(=O)(=O)NCCC(=O)Nc2ccc(C)c(Cl)c2)cc1C	18.6% (inactive)	
CCOC(=O)N1CCN(C(=O)COCc2cc(-c3ccc4c(c3)OCO4)on2)CC1	-3.42% (inactive)	

SMILES	activity change, negative = inhibition	Potency
CN1C(=O)c2ccc(C(=O)Nc3ccc(Br)cn3)cc2C1=O	10.1% (inactive)	
CCN(C(=O)CN1C(=O)/C(=C/c2ccc(F)cc2)SC1=S)C1CCS(=O)(=O)C1 (centres undefined)	-12.7% (inactive)	
CCn1c(=O)n(CC)c2cc(N3CCCC3)c(NC(=O)c3ccccc3Br)cc21	2.25% (inactive)	
CCOC(=O)CSc1nnc(CNC(=O)c2cccs2)n1-c1ccccc1	5% (inactive)	
CSc1cccc(NC(=S)N(C(C)C)C(C)c2ccccn2)c1 (centres undefined)		22.4 µM (active)
Cc1cccc(NC(=S)Nc2ccc(Br)cc2)c1		7.08 µM (active)
COc1ccc(CC(=O)NC2CCSc3ccccc32)cc1OC (centres undefined)	7.66% (inactive)	
Cc1cccc(-n2cc(CN3CCN(C(=O)c4ncn[nH]4)CC3)c(-c3cccc(F)c3)n2)c1	0.467% (inactive)	
COc1ccc(NC(=O)c2cc([N+](=O)[O-])ccc2NC(=O)CNC2CCCCC2C)c(OC)c1 (centres undefined)	5.91% (inactive)	
O=C(c1ccccc1)N1CCC(CC2CC(c3ccc(Cl)cc3)=NO2)(C(=O)NCC2CCCCC2)CC1 (centres undefined)	40.6% (inactive)	
CC(=O)Oc1c2c(c3c(c1CC=C(C)C)O[C@@]14C(=CC5CC1C(C)(C)OC4(C/C=C(\C)C(=O)O)C5=O)C3=O)OC(C)(CCC=C(C)C)C=C2 (some centres undefined)		5.62 µM (active)
COc1ccc(C(=O)NC(C)c2nccs2)cc1OC1CCN(C(C)C)CC1 (centres undefined)	3.59% (inactive)	
CCNCc1cc2cc(C)ccc2[nH]c1=O	-37.6% (inactive)	
Cc1occc1C(=O)Nc1nnc(C2CCCCC2)s1	0% [at 10 µM] (inactive)	
Cc1cccc(OCC(=O)NC(=S)Nc2ccccc2N2CCOCC2)c1		11.2 µM (active)
COc1ccc(C(=O)NC2CC2)cc1OC1CCN(C/C=C/c2ccccc2)CC1	-0.323% (inactive)	
Cc1nc2cc3c(cc2s1)OCO3	2.56% (inactive)	
CC1=CC(C)(C)Nc2ccc(OC(=O)C(Cc3ccccc3)N3C(=O)C4CCCCC4C3=O)cc21 (centres undefined)	-35.1% (inactive)	
Cc1ccc2c(c1)N(CC(=O)N1CCC(O)CC1)C(=O)CO2	-19.4% (inactive)	
CC1C(=O)C(C)C(c2ccc(O)cc2)NC1c1ccc(O)cc1 (centres undefined)	8.68% (inactive)	
CC(C)c1nnc(NC(=O)CCC(=O)N2CCN(c3cccc(Cl)c3)CC2)s1	1.43% (inactive)	
CCOC(=O)C1Cn2c(nc3c(c2=O)C(C)(CC)Cc2ccccc2-3)S1 (centres undefined)	4.88% (inactive)	
CC(=O)Nc1nc2ccccc2n1Cc1ccc(C)cc1		1.26 µM (active)
CCCCn1c(CN2CCN(CCO)CC2)nc2ccccc21	-0.635% (inactive)	
